This is part of a sample that, as a whole, favours compounds with a hit. Of some 83,000 tested, about 20% had one in any assay.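 The endpoint reported here, percent growth, reads 100 for growth as untreated, 0 for no net growth and -100 for all cells dead.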 Active and inactive are the calls of the source. The calls were made as follows: active = growth percent below 10; inactive = the rest.
Legend:
Test in all cases: NCI-60 one-dose screen, 48 h (100 = growth as untreated, 0 = no growth, -100 = all killed)
Conditions in all cases: 10 µM unless noted
HCT-15 colon = tested on: HCT-15 colon
HT29 colon = tested on: HT29 colon
SNB-75 CNS = tested on: SNB-75 CNS
U251 CNS = tested on: U251 CNS
PC-3 prostate = tested on: PC-3 prostate
SK-MEL-5 melanoma = tested on: SK-MEL-5 melanoma
UACC-62 melanoma = tested on: UACC-62 melanoma
LOX IMVI melanoma = tested on: LOX IMVI melanoma
SK-MEL-28 melanoma = tested on: SK-MEL-28 melanoma
SK-MEL-2 melanoma = tested on: SK-MEL-2 melanoma
EKVX NSCLC = tested on: EKVX NSCLC
SN12C renal = tested on: SN12C renal
UO-31 renal = tested on: UO-31 renal
TK-10 renal = tested on: TK-10 renal
ACHN renal = tested on: ACHN renal
CAKI-1 renal = tested on: CAKI-1 renal
A498 renal = tested on: A498 renal
CCRF-CEM leukemia = tested on: CCRF-CEM leukemia
MOLT-4 leukemia = tested on: MOLT-4 leukemia

Measured: growth

COc1ccc(/C=C/C(=O)/C=C/c2cc3ccc(Cl)cc3[nH]c2=O)cc1
inactive: HCT-15 colon 87.4% | HT29 colon 80.6% | SNB-75 CNS 76.2% | U251 CNS 53.3% | PC-3 prostate 76.1% | SK-MEL-5 melanoma 98.6% | UACC-62 melanoma 72.1% | LOX IMVI melanoma 48.5% | SK-MEL-28 melanoma 103% | SK-MEL-2 melanoma 94% | EKVX NSCLC 84.7% | SN12C renal 85.7% | UO-31 renal 75.7% | TK-10 renal 124% | ACHN renal 88.6% | CAKI-1 renal 93.2% | A498 renal 92.7% | CCRF-CEM leukemia 56.8% | MOLT-4 leukemia 65.3%

Cc1cc(Cl)ccc1OC(C)C(=O)Nc1nnc(C2CC2)s1 (configuration not stated)
inactive: HCT-15 colon 119% | HT29 colon 66.4% | SNB-75 CNS 104% | U251 CNS 101% | PC-3 prostate 99.2% | SK-MEL-5 melanoma 74% | UACC-62 melanoma 85.5% | LOX IMVI melanoma 95.4% | SK-MEL-28 melanoma 120% | SK-MEL-2 melanoma 36.3% | EKVX NSCLC 98.6% | SN12C renal 96.4% | UO-31 renal 40.1% | TK-10 renal 104% | ACHN renal 109% | CAKI-1 renal 103% | A498 renal 95.2% | CCRF-CEM leukemia 95.9% | MOLT-4 leukemia 108%

CC(CCc1ccccc1)NC(=O)c1n[nH]c(=O)c2ccccc12 (configuration not stated)
inactive: HCT-15 colon 101% | HT29 colon 105% | SNB-75 CNS 96.6% | U251 CNS 103% | PC-3 prostate 95.7% | SK-MEL-5 melanoma 98.9% | UACC-62 melanoma 93.9% | LOX IMVI melanoma 95.4% | SK-MEL-28 melanoma 118% | SK-MEL-2 melanoma 79.2% | EKVX NSCLC 105% | SN12C renal 107% | UO-31 renal 47.5% | TK-10 renal 89.6% | ACHN renal 97.8% | CAKI-1 renal 104% | A498 renal 98.4% | CCRF-CEM leukemia 83.4% | MOLT-4 leukemia 83.4%

N#CC1=C(N)n2nc(-c3ccncc3)nc2NC1c1cccc2ccccc12 (configuration not stated)
inactive: HCT-15 colon 90.4% | HT29 colon 97.8% | SNB-75 CNS 67.6% | U251 CNS 86.7% | PC-3 prostate 76% | SK-MEL-5 melanoma 88.6% | UACC-62 melanoma 72.4% | LOX IMVI melanoma 79% | SK-MEL-28 melanoma 106% | SK-MEL-2 melanoma 96.3% | EKVX NSCLC 71.7% | SN12C renal 96.6% | UO-31 renal 58.1% | TK-10 renal 103% | ACHN renal 95.2% | CAKI-1 renal 69% | A498 renal 89.8% | CCRF-CEM leukemia 87.7% | MOLT-4 leukemia 86.4%

COC1=CC(c2ccc[nH]2)=N/C1=C\c1[nH]c(C)c(C(=O)CCC(=O)Oc2ccc3c(c2)CCC2C3CC[C@]3(C)[C@@H](O)CC[C@@H]23)c1C (some centres not stated)
active: HCT-15 colon -48% | HT29 colon 6.68% | U251 CNS -48.4% | SK-MEL-5 melanoma -84.2% | UACC-62 melanoma -41.8% | LOX IMVI melanoma -81.7% | SK-MEL-2 melanoma 1.42% | UO-31 renal -61.9% | ACHN renal -55.3% | CAKI-1 renal -39.3% | A498 renal -12.7% | CCRF-CEM leukemia 0.176% | MOLT-4 leukemia -9.7%
inactive: SNB-75 CNS 12.1% | PC-3 prostate 17.8% | SK-MEL-28 melanoma 41.2% | SN12C renal 17.3% | TK-10 renal 34.4%

O=S(=O)(NCCCNc1nccc(-c2c(-c3ccc(O)cc3)nc3sccn23)n1)c1ccc(F)cc1
inactive: SNB-75 CNS 17.8% | U251 CNS 11.1% | PC-3 prostate 19.3% | SN12C renal 10% | TK-10 renal 26.6% | CAKI-1 renal 11.6%
active: HCT-15 colon 10% | HT29 colon 7.73% | SK-MEL-5 melanoma -85.1% | UACC-62 melanoma -1.06% | LOX IMVI melanoma -29.4% | SK-MEL-28 melanoma -6.84% | SK-MEL-2 melanoma -42.5% | UO-31 renal 9.16% | ACHN renal -5.95% | CCRF-CEM leukemia 8.07% | MOLT-4 leukemia 2.05%

Cc1oc2nc[nH]c(=O)c2c1C(=O)/C=C/c1ccc(Cl)cc1Cl
inactive: HCT-15 colon 50.6% | HT29 colon 30.4% | SNB-75 CNS 44.6% | U251 CNS 85.1% | PC-3 prostate 59.2% | SK-MEL-5 melanoma 81.6% | UACC-62 melanoma 53.5% | LOX IMVI melanoma 52.2% | SK-MEL-28 melanoma 89.1% | SK-MEL-2 melanoma 91.3% | EKVX NSCLC 117% | SN12C renal 67% | UO-31 renal 67.6% | TK-10 renal 123% | ACHN renal 66.4% | CAKI-1 renal 46.1% | A498 renal 94.3% | MOLT-4 leukemia 86.8%

CCNCc1ccncc1
inactive: HCT-15 colon 104% | HT29 colon 102% | SNB-75 CNS 92.5% | U251 CNS 94.9% | PC-3 prostate 85.2% | SK-MEL-5 melanoma 102% | UACC-62 melanoma 109% | LOX IMVI melanoma 93.6% | SK-MEL-28 melanoma 119% | SK-MEL-2 melanoma 106% | SN12C renal 108% | UO-31 renal 89.8% | TK-10 renal 99.5% | ACHN renal 108% | CAKI-1 renal 94% | A498 renal 97.8% | CCRF-CEM leukemia 95% | MOLT-4 leukemia 92%

COc1cc(-c2csc(NC(=O)Nc3ccc(Cl)cc3Cl)n2)cc(OC)c1OC
inactive: HCT-15 colon 23% | HT29 colon 10.8% | U251 CNS 25.7% | PC-3 prostate 18.7% | SK-MEL-5 melanoma 18.4% | UACC-62 melanoma 30.9% | LOX IMVI melanoma 28.9% | SK-MEL-28 melanoma 62.6% | SK-MEL-2 melanoma 62.7% | EKVX NSCLC 46.6% | SN12C renal 59.5% | UO-31 renal 34.6% | TK-10 renal 54.6% | ACHN renal 30.3% | CAKI-1 renal 37.8% | A498 renal 34.8% | CCRF-CEM leukemia 33.3% | MOLT-4 leukemia 33.4%
active: SNB-75 CNS 4.13%

C=C1C(=O)O[C@H]2[C@H]1CC/C(Cn1cc(-c3ccccc3C(F)(F)F)nn1)=C\CC[C@@]1(C)O[C@@H]21
inactive: SNB-75 CNS 35.1% | U251 CNS 13.1% | SK-MEL-5 melanoma 14.5% | A498 renal 25.9%
active: HCT-15 colon -70.7% | HT29 colon -85.3% | PC-3 prostate -31.1% | UACC-62 melanoma -61.8% | LOX IMVI melanoma -91.7% | SK-MEL-28 melanoma -58.9% | SK-MEL-2 melanoma -42.2% | EKVX NSCLC -78.6% | SN12C renal -35.3% | UO-31 renal -94.5% | TK-10 renal -50.1% | ACHN renal -85.4% | CAKI-1 renal -48.8% | CCRF-CEM leukemia -28.5% | MOLT-4 leukemia -11.7%

COc1ccc(/C=C/c2nc(N3CCOCC3)c3cc(F)c(F)cc3n2)cc1OC
active: PC-3 prostate 8.26% | SK-MEL-5 melanoma -18.1% | MOLT-4 leukemia 6.52%
inactive: HCT-15 colon 36.3% | HT29 colon 42.4% | SNB-75 CNS 54.8% | U251 CNS 41.5% | UACC-62 melanoma 41.1% | LOX IMVI melanoma 36.4% | SK-MEL-28 melanoma 52.4% | SK-MEL-2 melanoma 43.3% | SN12C renal 33.4% | UO-31 renal 20.1% | TK-10 renal 28.8% | ACHN renal 33.1% | CAKI-1 renal 28.1% | A498 renal 45.5% | CCRF-CEM leukemia 35.8%

CCCOC(=O)C1(O)CCCC1
inactive: HCT-15 colon 93.9% | HT29 colon 96.3% | SNB-75 CNS 80.9% | U251 CNS 104% | PC-3 prostate 96.9% | SK-MEL-5 melanoma 99.4% | UACC-62 melanoma 105% | LOX IMVI melanoma 108% | SK-MEL-28 melanoma 99.2% | SK-MEL-2 melanoma 90.8% | SN12C renal 102% | UO-31 renal 90.6% | TK-10 renal 98.8% | ACHN renal 94% | A498 renal 103% | MOLT-4 leukemia 93.1%

COc1cc(Cn2c(SCC(=O)Nc3ccc(Cl)cc3)nc3ccccc3c2=O)cc(OC)c1OC
inactive: HCT-15 colon 72.8% | HT29 colon 87.4% | SNB-75 CNS 27.1% | U251 CNS 75.4% | PC-3 prostate 65.9% | SK-MEL-5 melanoma 49.8% | LOX IMVI melanoma 56.1% | SK-MEL-28 melanoma 83.7% | SN12C renal 71.2% | UO-31 renal 17.7% | TK-10 renal 67.8% | ACHN renal 18.9% | CAKI-1 renal 71.1% | A498 renal 41.4% | CCRF-CEM leukemia 83.1% | MOLT-4 leukemia 46.4%

COc1cc(C(=O)N2CCN(C(=O)c3ccco3)CC2)c(N)cc1OCc1ccccc1
inactive: HCT-15 colon 101% | HT29 colon 107% | SNB-75 CNS 96.8% | U251 CNS 99.1% | PC-3 prostate 98.5% | SK-MEL-5 melanoma 94.9% | UACC-62 melanoma 93.8% | LOX IMVI melanoma 92.4% | SK-MEL-28 melanoma 114% | SK-MEL-2 melanoma 77.6% | EKVX NSCLC 94.6% | SN12C renal 101% | UO-31 renal 41.9% | TK-10 renal 107% | ACHN renal 99.6% | CAKI-1 renal 105% | A498 renal 105% | CCRF-CEM leukemia 86.4% | MOLT-4 leukemia 95.4%

O=S(=O)(NCCCNc1cc(-c2cn(-c3ccccc3)nc2-c2cccc(O)c2)ccn1)c1ccc(Cl)cc1
active: HCT-15 colon -5.43% | HT29 colon -32.7% | PC-3 prostate 1.79% | SK-MEL-5 melanoma -19.5% | LOX IMVI melanoma 3.96% | SK-MEL-28 melanoma -27.5% | SK-MEL-2 melanoma 5.9% | MOLT-4 leukemia 4.49%
inactive: SNB-75 CNS 20.3% | U251 CNS 13.8% | UACC-62 melanoma 17.1% | EKVX NSCLC 27.6% | SN12C renal 34.5% | UO-31 renal 10% | TK-10 renal 33.5% | ACHN renal 17% | CAKI-1 renal 15.3% | A498 renal 26.4% | CCRF-CEM leukemia 11.6%

CSc1ccccc1C#C/C=C\C#Cc1ccccc1N1CCCC1=O
inactive: HCT-15 colon 37.6% | HT29 colon 24.1% | SNB-75 CNS 47% | U251 CNS 34.3% | PC-3 prostate 46.2% | SK-MEL-5 melanoma 22.2% | UACC-62 melanoma 34.4% | LOX IMVI melanoma 30.8% | SK-MEL-28 melanoma 50.1% | EKVX NSCLC 55.3% | SN12C renal 72.1% | TK-10 renal 83.1% | ACHN renal 57.9% | CAKI-1 renal 70.2% | A498 renal 55.3% | CCRF-CEM leukemia 23.6% | MOLT-4 leukemia 27.4%

Cc1cc(C)c(NC(=O)c2sc3nc4c(cc3c2N)CN(Cc2ccccc2)CC4)c(C)c1
inactive: HCT-15 colon 21.7% | U251 CNS 32.9% | PC-3 prostate 22% | SK-MEL-5 melanoma 26.1% | UACC-62 melanoma 24.5% | LOX IMVI melanoma 38.7% | SK-MEL-28 melanoma 57.1% | SK-MEL-2 melanoma 24% | SN12C renal 23.9% | UO-31 renal 26.5% | TK-10 renal 67.6% | ACHN renal 45.7% | CCRF-CEM leukemia 16.6% | MOLT-4 leukemia 25%
active: HT29 colon 7.19% | SNB-75 CNS 7.64% | A498 renal 1.87%
